Measured values as given in PubChem BioAssay (NCI).
Values joined by “and” are separate entries in the source; they are usually repeats but may differ in a detail not shown here. Identical values can stand only once. The panel holds about 83,000 compounds, 20% with a hit somewhere; the sample as a whole holds those more often.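 Single-dose data. Exposure time 48 hours. Values below 10 considered active.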 Active and inactive are the calls of the source.

The compounds below were run on HL-60(TB) leukemia (assay: NCI-60 one-dose screen, 48 h (100 = growth as untreated, 0 = no growth, -100 = all killed)). Conditions: 10 µM unless noted.

Structure (SMILES)	growth
NS(=O)(=O)OCC1OC(n2cnc3cncnc32)C(O)C1O (centres undefined)	37.8% [0.1 µM] (inactive) and 27.5% [0.1 µM] (inactive)
CCOC(=O)C(C#N)=C1CCN(C)CC1	113% (inactive)
COc1ccc(-c2cc(-c3cc(OC)ccc3OC)[nH]c(=O)c2C#N)cc1	18.1% (inactive)
COc1ccccc1NC(=O)N/C(N)=N/c1nc2ccccc2s1	-27.1% (active)
Cc1c(C(=O)O[C@H]2[C@@H]3[C@H](C)CC[C@H]3[C@]3(C)O[C@@]2(C2CCCCC2)C[C@H]3OC(=O)CO)ccc2ccccc12	-31.5% (active)
COc1ccc(-c2nc3sc4c(c3c(=O)[nH]2)CCCC4)c2ccccc12	-24.7% (active)
C#Cc1cccc(Nc2ncnc3ccc(-c4cncc(NS(C)(=O)=O)c4)cc23)c1	4% (active)
COc1cc(NCCCCN=C(N)N)c2ncccc2c1	103% (inactive)
O=C(CCN1C(=O)/C(=C/c2ccc(O)cc2)SC1=S)Nc1ccccc1	61.2% (inactive)
Cn1c(=O)c2[nH]c(CCCCC(=O)O)nc2n(C)c1=O	60.6% (inactive)
CN1CCN(CCCOc2cccc3nc(Nc4ccc(Cl)c(F)c4)ccc23)CC1	61.9% (inactive)
O=C(O)[C@@H]1c2ccccc2-c2ccccc2[C@H]1C(=O)O	91.3% (inactive)
COc1ccc(Nc2ccnc(N3CCN(c4ccnc5cc(Cl)ccc45)CC3)n2)cc1	-16.8% (active)
NS(=O)(=O)c1cnccc1Oc1cccc2cccnc12	89.5% (inactive)
CCOC(=O)c1c(C)oc(C)c(C(=O)OCC)c1=O	247% (inactive) and 61.2% (inactive)
CCCCCCCCCCCCNC(=O)[C@H]1CSC(c2ccsc2)N1 (some centres undefined)	-12.6% (active)
CN1CCN(c2ccc3nc(-c4ccc(OCCCCN5CCN(CCCCN6C(=O)c7cccc8cccc(c78)C6=O)CC5)cc4)[nH]c3c2)CC1	16.6% (inactive)
CCOC(=O)c1cc(CC)sc1NC(=O)CC(C)=O	51.4% (inactive)
CCCCCCCCCCCCCCCCCCOc1cccc(CCOP(=O)(O)OCC[N+](C)(C)C)c1	73.4% (inactive)
COc1cc(NC(C)CCCN)c2nccc(C)c2c1OC (centres undefined)	-3.41% (active)

Structure (SMILES)	growth
O=S(=O)(NCCCNc1cc(-c2c(-c3cccc(O)c3)nc3sccn23)ccn1)c1cccc(Cl)c1	17.7% (inactive)
COCCNCC(O)Cn1c2ccc(Cl)cc2c2cc(Cl)ccc21 (centres undefined)	-42.6% (active)
COc1ccc(Cn2cc(Cn3c(=O)c(-c4nc5ccccc5[nH]4)cc4ccccc43)nn2)c(OC)c1OC	7.75% (active)
CN1CCN(c2nc(-c3cccc4ccccc34)nc3sc4c(c23)CCCCCC4)CC1	91.6% (inactive)
N#CC1C=CN(CC(N)=O)c2ccc3cccnc3c21 (centres undefined)	92.7% (inactive)
CNC(=O)c1ccc(Nc2ncc(C(F)(F)F)c(NCc3nccnc3N(C)S(C)(=O)=O)n2)cc1	-32.1% (active)
Cc1ccc(S(=O)(=O)Nc2ccc(-c3cc(-c4cccc(F)c4)c(C#N)c(N)n3)cc2)cc1	-14.9% (active)
C(=C\c1nc2ccccc2s1)/c1ccc(N2CCOCC2)s1	24% (inactive)
Clc1ccc2nc(Cl)c3ccccc3c2c1	92.3% (inactive)
NCCN1CCN(c2nccc(-c3ccc4ccccc4c3)n2)CC1	34.3% (inactive)
COc1cc(/C=C\c2cc(/C=C\c3ccc(O)c(OC)c3)n(C(=O)CNc3ccccc3OC)n2)ccc1O	25.5% (inactive)
COc1cc(-c2cc3ncccc3c3[nH]c(=O)c4cccnc4c23)cc(OC)c1OC	-7.16% (active)
Nc1c(C(=O)Nc2ccccc2)sc2nc3c(cc12)C(O)CCC3 (centres undefined)	-8.34% (active)
Cc1[nH]c2ccccc2c(=O)c1CC=C(Cl)Cl	57.5% (inactive)
Cc1noc(C)c1C(=O)OCc1coc2ccccc2c1=O	12.4% (inactive)
O=C1Cc2ccccc2C(=O)N1	67.6% (inactive)
O=C(Cn1ccc2ccccc21)Nc1ccc(-c2nc3ccccc3s2)cc1	99.9% (inactive)
Nc1nc(=S)c2ncn(C3OC(CO)C(O)C3O)c2[nH]1 (centres undefined)	96.4% (inactive) and 21.3% (inactive)
O=C(/C=C\c1ccnc2ccccc12)c1ccc([N+](=O)[O-])cc1	47.1% (inactive) and 30.4% (inactive)
